Source: PubChem BioAssay (Tox21)
Records with an inconclusive call do not appear. Where a call stands in place of a potency, no number is given. Unmarked numbers belong to inactive results. Calls of active or inactive are those of the source. The call rests on the fitted dose curve; in most records, active means well fitted cell-killing curve with a large enough effect in the repeat runs; inconclusive means weak or mixed curves, or effect the other way; inactive means flat fitted curve, though single readings scatter.

Assay: qHTS assay to identify small molecule antagonists of the retinoid acid receptor (RAR) signaling pathway - cell viability counter screen (AID 1159551); further: nearly all actives have a fitted effect of over 35% in size
Details: C3RL4 cells viability, ATP luminescence (CellTiter-Glo), 6 h; series mostly up to 92.4 µM
Text: U.S. Tox21 Program National Center for Advancing Translational Sciences [NCATS] NIH Chemical Genomics Center [NCGC] U.S. Environmental Protection Agency [EPA] National Institutes of Environmental Health Sciences [NIEHS] National Toxicology Program [NTP] U.S. Food and Drug Administration [FDA] Tox21 Assay Overview: All-trans Retinoic acid (atRA) is the potent natural metabolite of retinol and plays an important role in normal embryonic development and maintenance of cellular phenotype in adult animals. atRA is the activating ligand for the retinoic acid receptors (RARs) which form heterodimers with retinoid X receptors (RXRs) on the retinoic acid response element (RARE). Through activation of the RAR/RXRs nuclear receptors, atRA regulates the transcription of a large number of protein-coding genes and regulatory RNAs. Intracellular levels of atRA are controlled by the retinol signaling pathway (RSP) that regulates the biosynthesis and catabolism of atRA to maintain physiological levels. Chemicals that interfere with the RSP can cause abnormal intracellular levels of atRA and therefore are potential developmental toxicants. To assess compounds for the potential adverse effect on embryonic development through interfering with retinol signaling, a cell-based RARE luciferase reporter gene assay was used. C3RL4 cell line (OARSA/CFSAN/FDA, Laurel, MD) was used to screen Tox21 10K compound library for identifying inhibitors of the RSP. Also cytotoxicity was assessed by determining the viability of cells based on the quantitation of ATP.
Tox21 Assay Protocol Summary: C3RL4 cells were seeded at 1,000/well in 4 uL of assay medium into white solid 1,536-well tissue culture plates (Greiner Bio-One North America Inc. Monroe, NC) using a Multidrop Combi (Thermo Scientific, Waltham, MA) dispenser. After incubation at 37 C and 5% CO2 for an overnight, 23 nL of compounds dissolved in DMSO, positive control or DMSO only were transferred by a Pintool station (Kalypsys, San Diego, CA). One ul of 1 uM (final concentration) of Retinol was added right after the compound addition by using a Flying Reagent Dispenser (FRD) (Aurora Discovery, San Diego, CA). After 6 hr incubation at 37 C and 5% CO2, 5 uL of CellTiter-Glo reagent (Promega Corporation, Madison, WI) was added to each assay plate using an FRD. Luminescence was quantified on a ViewLux plate reader (PerkinElmer, Waltham, MA) after 30 min incubation at room temperature.
Potency means the concentration at half of the fitted maximal effect.

Compound | Potency | activity change, negative = cytotoxicity
O=C1[C@H]2CCCC[C@H]2C(=O)N1CCCCN1CCN(c2nsc3ccccc23)CC1 | inactive | –
CC(=O)OC[C@H]1O[C@@H](n2ncc(=O)[nH]c2=O)[C@H](OC(C)=O)[C@@H]1OC(C)=O | inactive | –
COC(C)(C)CCO | inactive | –
O=C(NCC1CN(c2ccc(N3CCOCC3=O)cc2)C(=O)O1)c1ccc(Cl)s1 (stereo not given) | inactive | –
C/C=C/C=C/CO | inactive | –
C[N+](C)(C)CCOC(=O)CCC(=O)OCC[N+](C)(C)C | inactive | –
C[C@H]1C[C@H]2[C@@H]3CCC4=CC(=O)C=C[C@]4(C)[C@@]3(Cl)[C@@H](O)C[C@]2(C)[C@@]1(O)C(=O)CO | inactive | –
Cc1ncc(CO)c(C=O)c1O | inactive | –
O=C(O)c1ccc(S(=O)(=O)O)cc1C(=O)O | inactive | –
COc1cc(Cl)c(OC)cc1N | inactive | –
CC(C)=CCC/C(C)=C/CC/C(C)=C/CO | inactive | –
CC(C)OC(=O)C(C)N(C(=O)c1ccccc1)c1ccc(F)c(Cl)c1 (stereo not given) | inactive | –
CCOc1ccc(O)cc1 | inactive | –
Cc1cc(N)c2cc(NC(=O)Nc3ccc4nc(C)cc(N)c4c3)ccc2n1 | inactive | –
CCn1cc(C(=O)O)c(=O)c2cnc(N3CCNCC3)nc21 | inactive | –
CN1Cc2cc(C(=O)N3CCC(C4CCNCC4)CC3)ccc2NC(CC(=O)O)C1=O (stereo not given) | inactive | –
CC(C)(CO)[N+](=O)[O-] | inactive | –
COc1cccc(N(C)C(=S)Oc2ccc3c(c2)CCCC3)n1 | inactive | –
Brc1c2ccccc2c(Br)c2ccccc12 | – | 11.4% [at 8.39 µM]
CNCCCCOc1ccccc1Cc1ccccc1 | inactive | –

Compound | Potency | activity change, negative = cytotoxicity
COc1ccc(-c2nc3ccc(C4=NNC(=O)CC4C)cc3[nH]2)cc1 (stereo not given) | inactive | –
CC1=CC[C@H](C(C)C)C=C1 | inactive | –
CC1(c2ccccc2)OC(C(=O)O)=CC1=O (stereo not given) | inactive | –
COc1ccc(C)cc1[N+](=O)[O-] | inactive | –
CCCCC(CC)COC(=O)COc1ccc(Cl)cc1Cl (stereo not given) | inactive | –
CCO[C@H](Cc1ccc(OCCc2ccc(OS(C)(=O)=O)cc2)cc1)C(=O)O | inactive | –
Cc1cccc(Nc2ccccc2)c1 | inactive | –
O=C(OCCCCCCOC(=O)c1ccccc1)c1ccccc1 | inactive | –
O=C(O)c1ccc(-n2nc(-c3ccccc3O)nc2-c2ccccc2O)cc1 | inactive | –
Nc1ccc([N+](=O)[O-])c(C(F)(F)F)c1 | inactive | –
CCNc1cc(O)ccc1C | inactive | –
C1CCCNCCC1 | inactive | –
COc1cc2nc(Cl)nc(N)c2cc1OC | inactive | –
CC(C)(O)c1ccc(CNC(=O)c2cccnc2Oc2ccc(F)cc2)cc1 | inactive | –
Nc1ccc(S(=O)(=O)Nc2ccccc2)cc1 | inactive | –
CCN(CC)c1ccc2c(-c3ccccc3C(=O)O)c3ccc(=[N+](CC)CC)cc-3oc2c1 | 19.3 µM (active) | –
CCCCCCCCO[C@@H]1O[C@H](CO)[C@@H](O)[C@H](O)[C@H]1O | inactive | –
NS(=O)(=O)c1ccc(N2CCCCS2(=O)=O)cc1 | inactive | –
CCOC(=O)COC(=O)c1cc(Oc2ccc(C(F)(F)F)cc2Cl)ccc1[N+](=O)[O-] | inactive | –
CC(C)C[C@H]1C(=O)N2CCC[C@H]2[C@]2(O)O[C@](NC(=O)[C@@H]3C=C4c5cccc6[nH]c(Br)c(c56)C[C@H]4N(C)C3)(C(C)C)C(=O)N12 | inactive | –
